D1 ag = human D1 receptor agonism; P21728; HEK293 T-REx D1 cells, calcium flux, agonist mode; activation, % at 2 µM; actives 1% (n = 360,000); AID 504660; in the data active = activation above about 30%; note: 0% is about no effect
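Tetracycline-induced HEK293 TREx D1 cells, force-coupled to calcium signalling, were dye-loaded with a no-wash calcium kit. Compound was pin-added after a 10 s baseline. Fluorescence was read kinetically at 1 cycle/s for 180 s, with calcium rises flagged as agonism.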
D3 antag = blocks the human D3 dopamine receptor; actives 2.5% (n = 360,000); max response, negative = inhibition, %; D3R cells, DiscoveRx beta-arrestin luminescence, antagonist mode; active compounds read low; P35462; in the data active = max response below about -50%; inconclusive = no clear call, values can overlap the other calls; note: % is set by controls: 0 for no effect and ±100 for the full control effect
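Cells plated overnight at 1500 cells/well, then exposed to library compounds with dopamine controls for 90 minutes at 37 degrees C. DiscoveRx reagent added for 30–60 minutes at room temperature; luminescence read, quantitative HTS format.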
D1 PAM = human D1 dopamine receptor positive modulation | P21728 | HEK293 TREx D1 cells, calcium flux, dopamine EC20 potentiation | potentiation, % at 10 µM | actives 0.036% (n = 360,000) | AID 504651; in the data active = potentiation above about 30%; note: 0% is about no effect
DRD3 agonist = activates the human D3 dopamine receptor. max activation, %. D3R DiscoveRx beta-arrestin cells, luminescence, 90 min. AID 652048. P35462. actives 0.58% (n = 410,000); in the data active = max activation above about 30%; note: 0% is about no effect
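Agonist-mode cell screen: cells plated at 1500/well and incubated overnight at 37 °C, then exposed to library compounds for 90 min at 37 °C. Detection reagent was added for 30–60 min at room temperature, and luminescence was read.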
D1 antag = human D1 dopamine receptor antagonism. activity change, negative = inhibition, % at 10 µM. AID 504652. HEK293 TREx D1 cells, calcium flux, dopamine EC80; active compounds read low. actives 3.2% (n = 360,000). P21728; in the data active = activity change below about -30%; note: % is set by controls: 0 for no effect and ±100 for the full control effect
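Allosteric or orthosteric antagonism assessed as attenuation of the calcium response to EC80 dopamine, added 180 s after compound, in induced HEK293 Trex D1 cells loaded with no-wash calcium dye.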
ERG-DNA inh = blocks human ERG Ets domain binding to DNA | fluorescence polarization, His-ERG Ets domain / labelled DNA | Potency, µM (doses to about 76.9 µM), without a hit: top-dose FP activity, negative = inhibition, hits mostly inhibitors | actives 0.028% (n = 370,000); active = well fitted inhibition curve with a large enough effect in the polarisation, with a control signal flat; inconclusive = small, poorly fitted or top-dose-only effect, or effect the other way, or a change in a side signal; inactive = no such curve, though single readings can be large or run the other way; the % refers to the polarisation;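 note: polarization taken with two DNA probes labelled with fluorescein and Texas red; potency is the fitted concentration of half-maximal effect; % of control where 0% means no effect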
Target sequence (P11308 whole entry, looked up, the tested form may be a part): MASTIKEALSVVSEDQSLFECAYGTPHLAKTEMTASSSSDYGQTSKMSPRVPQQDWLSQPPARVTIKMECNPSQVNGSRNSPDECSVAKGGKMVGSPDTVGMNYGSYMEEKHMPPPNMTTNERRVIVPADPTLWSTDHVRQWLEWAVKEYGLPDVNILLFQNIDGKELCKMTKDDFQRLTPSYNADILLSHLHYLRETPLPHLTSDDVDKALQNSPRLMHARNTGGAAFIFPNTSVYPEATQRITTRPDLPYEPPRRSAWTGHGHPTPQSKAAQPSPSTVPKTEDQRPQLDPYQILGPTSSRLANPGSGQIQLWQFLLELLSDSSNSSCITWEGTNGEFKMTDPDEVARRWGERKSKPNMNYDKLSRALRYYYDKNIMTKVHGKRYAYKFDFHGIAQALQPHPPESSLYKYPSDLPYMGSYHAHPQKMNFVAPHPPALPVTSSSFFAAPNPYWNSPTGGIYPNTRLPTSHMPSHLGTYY
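His-tagged ERG Ets domain (1 uM in the protein solution; 300mM KCl, 50mM Tris-HCl, 1mM EDTA, 1mM DTT, pH 7.5) received compound, then a probe mix of 5 nM fluorescein-DNA and 100nM Texas-615-DNA. Fluorescence polarization was read for both dyes.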
Starred values were filed as active, the others as inactive; ? = inconclusive; . = no result given; [ ] = dose if it differs, or a comment. This is a sample that favours compounds with a hit; in the whole collection about 6.1% have one here.

SMILES	D1 ag	D3 antag	D1 PAM	DRD3 agonist	D1 antag	ERG-DNA inh
CCO[C@@H]1OC(C(=O)NC2CC2)=C[C@H](c2c[nH]c3ccccc23)[C@H]1CCCO	6	-65*	-6	4	-11	3%
CCOC(=O)Cn1c(=O)oc2cc(S(=O)(=O)Nc3cccc(C)c3)ccc21	20	-59*	-7	-4	-22	-8%
COc1ccc(N(Cc2cccs2)C(=O)c2ccccc2C)cc1	4	.	1	-22	-36*	-1%
N#Cc1c(NC(=O)c2ccc(-c3ccccc3[N+](=O)[O-])o2)sc2c1CCCC2	0	-117*	1	-14	-13	1%
O=C1N[C@H](Cc2ccccc2)COC(=O)[C@H](Cc2ccc(F)cc2)C/C=C\C[C@@H]1CC(=O)N(CCO)Cc1ccccc1	.	-57*	.	-40	.	1%
Cc1c(C(=O)N/N=C/c2ccc(-c3ccccc3[N+](=O)[O-])o2)sc(N)c1C#N	0	-9	-10	-4	-62*	.
O=C(Nc1cccc(Br)c1)Oc1cccc2cccnc12	.	-83*	.	-24	.	.
O=C(CSc1nnc(-c2ccco2)n1CC1CCCO1)c1ccc(F)cc1 (stereo unspecified)	3	-67*	-7	6	-4	-10%
COc1ccc(C(=O)NCC2COc3ccccc3O2)cc1S(=O)(=O)N1CCOCC1 (stereo unspecified)	0	4	-4	3	-34*	-10%
O=c1[nH]c2ccccc2nc1/C=C/c1ccccc1	4	3	-6	-12	-7	7%
CC(C)(C)n1nc2c(c1NC(=O)Cc1ccc(F)cc1)CSC2	5	7	.	1	14	4%
Cc1noc(C)c1COc1cccc(C(=O)NCCc2c[nH]c3ccccc23)c1	5	-8	-6	-2	-15	-2%
CCC1COCCS(=O)(=O)N1Cc1ccccc1C (stereo unspecified)	0	1	-4	2	-6	-17%
COc1ccccc1-c1n[nH]c(=S)o1	0	-82*	-8	-11	0	-3%
COC(=O)N/N=C/C1=CCC2CC1C2(C)C (stereo unspecified)	1	-8	-4	0	2	-3%
CCOc1cccc2sc(N(CCCN(C)C)C(=O)c3ccc(S(=O)(=O)N(CC)Cc4ccccc4)cc3)nc12	33*	-18	-2	-19	-45*	11%
COc1cc(CNn2c(C)n[nH]c2=S)cc(Cl)c1OCc1ccc(F)cc1	37*	-29	-2	-20	-1	.
CC(=O)Nc1ccc(C(=O)N/N=C/c2cc(Br)cc(Br)c2O)cc1	10	15	-9	9	-9	-16%
COc1ccc(NC(=O)C2CCC(C)(C(=O)O)C2(C)C)cc1 (stereo unspecified)	0	-55*	-3	5	7	-1%
COc1cc(/C=N\NC(=O)c2ccc(C)nc2)ccc1OC(=O)c1ccco1	0	0	-1	-5	1	-25%
COc1ccccc1NC(=O)COC(=O)Cc1c[nH]c2ccccc12	3	-4	-3	-5	10	1%
CS(=O)(=O)N(CC(=O)N1CCN(Cc2ccccc2)CC1)c1ccccc1F	3	-22	3	-7	2	8%
CCCSc1cc(=O)n(-c2ccccc2)nc1C(=O)O	4	13	-4	5	6	-10%
Cc1cc(NC(=O)CN2CCCC(C)C2)no1 (stereo unspecified)	3	8	-1	3	9	-3%[15.4 µM]
CCc1c(C#N)sc(C(N)=O)c1CC	0	-9	1	-6	-58*	-10%
SMILES	D1 ag	D3 antag	D1 PAM	DRD3 agonist	D1 antag	ERG-DNA inh
CC/C(=N\NC(=O)c1ccc(N(C)C)cc1)c1ccccc1	1	8	-3	-3	4	7%
O=C(CSc1nnc(CNC(=O)c2c(F)cccc2Cl)o1)Nc1ccc2c(c1)OCO2	2	?	0	-7	-14	2%
Cc1ccc(C)c(SCC(=O)Nc2ccc(C)c(S(=O)(=O)N3CCOCC3)c2)c1	0	-13	-6	-4	-11	9%
O=C(N/N=C/C=C\c1ccccc1[N+](=O)[O-])c1cccs1	2	-64*	-3	-16	1	?
CCCCN1CC(c2nc3ccccc3n2CCCCOc2cccc(C)c2C)CC1=O (stereo unspecified)	1	.	-1	-3	-5	-3%
CCOC(=O)[C@]12CCCC=C1N(Cc1ccccc1)C(=O)[C@H](CC(=O)NCCCN1CCCC1=O)C2	.	17	.	7	.	.
CC(C)N1CCN(Cc2ccc(Oc3ncccn3)cc2)CC1CCO (stereo unspecified)	0	-19	4	-14	4	2%
Cc1ccc(C)c(N2CCN(CCCNC(=O)Cn3cc4c(n3)CCC(C)C4)CC2)c1 (stereo unspecified)	48*	-60*	-6	-11	-2	-6%
CC(C)(C)C1CCC(OCC(O)CN2CCCC2)CC1 (stereo unspecified)	33*	3	5	-9	9	10%
COc1ccc2ccccc2c1CN1CCN(Cc2ccccc2)CC1	-1	-71*	-12	-30	-9	.
CN(C)S(=O)(=O)c1cccc(NC(=O)CSc2nncn2C)c1	1	5	-3	1	6	-2%
CN(C)C1=NCCN1CCC1CCCCC1	2	-20	-3	-15	3	12%
CCC(=O)Oc1oc(-c2ccccc2)nc1C=Nc1ccccc1OC	-1	-20	9	-2	7	1%
COc1ccc(CC(=O)Nc2ccc(-c3nc4ccccc4s3)cc2Cl)cc1	5	.	-3	3	7	13%
O=C(Cc1cccc(NC(=O)C2CCCN(C(=O)CCc3ccccc3)C2)c1)Nc1ccc(C(=O)N2CCCCC2)cc1 (stereo unspecified)	.	-52*	.	-34	.	0%
Cc1ccc(NC(=O)CN(C)C(=O)COC(=O)CNS(=O)(=O)c2ccc(Br)cc2Cl)cc1	7	2	-14	2	-34*	-2%
CN(CCC(=O)Nc1ccc2c(c1)OCO2)Cc1ccccc1	2	-73*	-5	-31	1	.
O=C(N/N=C/c1c(O)ccc2ccccc12)Nc1ccccc1	.	-57*	.	-15	.	-3%
O=C(NCc1ccc(F)cc1)C1(S(=O)(=O)c2ccc(Cl)cc2)CC1	3	2	.	2	4	-5%
Cc1ccc(CNc2nc3c(S(=O)(=O)c4ccc(C)c(C)c4)nnn3c3ccc(Cl)cc23)cc1	2	.	-3	4	-5	-1%
C=CC(=O)Oc1ccc(N2Cc3ccccc3C2=O)cc1	.	-64*	.	-2	.	-4%

Compound activity as filed in PubChem BioAssay.
